# Measured values reported in PubChem BioAssay.
# Activity calls are given as the source filed them. Unless noted, the rule behind the calls is not given here.
# Tests used:
# [1] = test system: Wnt5a (protein binding on small-molecule microarray); test: Wnt5a binders on small-molecule microarray, primary screen, biophysical, 635/667 nm fluorescence (AID 1142); settings: 635 nm fluorescence, higher = more signal;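 note: fluorescence read at 667 nm with signal to noise per printed feature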
# [2] = cell viability in Huh7 cells, primary screen, cytotoxicity control for HCV replication inhibitor project, CellTiter-Glo luminescence, basal, 48 h (AID 1143); settings: Huh7 HCV replicon, higher = more signal, called active from +8 up or from −8 down;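 note: Huh7 hepatoma cells carrying a hepatitis C replication reporter with no stimulus; test concentration not given here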
# [3] = P. aeruginosa biofilm formation inhibitors, primary screen, PAO1 strain, BacTiter-Glo luminescence, LB-PBS (AID 1144); settings: 12 h, higher = more signal
# [4] = CREB reporter modulators without forskolin, primary screen, cell-based, PC12, CRE-LacZ reporter, unstimulated (AID 1145); settings: no forskolin, luminescence, 4.5 h, higher = more signal, called active from +8 up or from −8 down
# [5] = CREB reporter modulators under forskolin, primary screen, cell-based, PC12, CRE-LacZ reporter, forskolin-stimulated (AID 1146); settings: luminescence, 4.5 h, higher = more signal, called active from +8 up or from −8 down;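 note: PC12 cells with 6xCRE LacZ reporter stimulated by forskolin 10 µM; beta-galactosidase reporter signal reflecting CREB driven transcription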
# [6] = target: Streptavidin (Streptomyces avidinii) (UniProt P22629); test: streptavidin binders on small-molecule microarray, primary screen, artefact control for SMM compound annotation, biophysical, 635/667 nm fluorescence (AID 1147); settings: streptavidin binding, higher = more signal;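 note: signal reflects streptavidin binding to arrayed compounds as a control protein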
# Streptavidin (Streptomyces avidinii), sequence (P22629 whole entry, looked up): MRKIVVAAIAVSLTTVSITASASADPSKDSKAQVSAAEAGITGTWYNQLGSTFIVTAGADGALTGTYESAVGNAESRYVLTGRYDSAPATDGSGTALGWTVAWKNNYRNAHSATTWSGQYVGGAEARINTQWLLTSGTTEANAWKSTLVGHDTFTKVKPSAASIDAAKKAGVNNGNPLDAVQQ
# [7] = small-molecule binders of probe aInhba, primary screen, biochemical, small-molecule microarray, 635/667 nm fluorescence (AID 1148); settings: higher = more signal;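 note: score merges 667nm spot fluorescence with signal-to-noise for antibody binding to printed compounds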
# Torsin-1A (Homo sapiens) [8] = target: Torsin-1A (Homo sapiens) (UniProt O14656); test: torsin A binders from cell lysate, primary screen, small-molecule microarray, wild-type, 635/667 nm (AID 1149); settings: COS7 hTOR1A-WT lysate, 635 nm fluorescence, higher = more signal
# Torsin-1A (Homo sapiens), sequence (O14656 whole entry, looked up): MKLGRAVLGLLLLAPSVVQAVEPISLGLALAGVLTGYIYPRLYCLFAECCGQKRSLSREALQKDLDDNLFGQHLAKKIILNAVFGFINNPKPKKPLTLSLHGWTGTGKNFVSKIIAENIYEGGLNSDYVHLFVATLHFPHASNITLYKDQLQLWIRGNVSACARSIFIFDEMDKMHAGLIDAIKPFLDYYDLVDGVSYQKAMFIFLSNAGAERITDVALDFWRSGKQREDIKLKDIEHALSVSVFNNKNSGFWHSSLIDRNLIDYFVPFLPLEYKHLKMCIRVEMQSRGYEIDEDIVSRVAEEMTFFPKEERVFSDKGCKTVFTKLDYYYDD
# Torsin-1A (Homo sapiens) [9] = target: Torsin-1A (Homo sapiens) (UniProt O14656); test: small-molecule binders of mutant TOR1A in lysate, primary screen, cell lysate, small-molecule microarray, COS7 lysate, 635/667 nm fluorescence (AID 1150); settings: COS7 hTOR1A mutant lysate, 635 nm fluorescence, higher = more signal;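 note: score pools 667 nm emission and signal to noise measuring lysate protein binding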
# [10] = test system: Sonic hedgehog protein (Shh); test: small-molecule binders of Shh protein, primary screen, biochemical, small-molecule microarray, 635/667 nm fluorescence (AID 1151); settings: small-molecule microarray binding, 635 nm fluorescence; higher = more signal;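 note: Shh protein binding to compounds spotted on small-molecule microarray slides; score combines spot fluorescence intensity with signal-to-noise across triplicate slides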
Structure (SMILES),composite z-score [1],z-score [2],z-score [3],z-score [4],z-score [5],composite z-score [6],composite z-score [7],composite z-score (Torsin-1A (Homo sapiens) [8]),composite z-score (Torsin-1A (Homo sapiens) [9]),composite z-score [10]
COC(=O)[C@@]1(Cc2ccc(OC)cc2)[C@H]2c3cc(C(=O)N4CCCC4)n(CCc4c[nH]c5cc(F)ccc45)c3C[C@H]2CN1C(=O)c1ccccc1,0.313,-1.26 (inactive),-0.0146 (inactive),0.773 (inactive),0.199 (inactive),2.19,0.636,0.188,1.25,0.133
O=C(O)[C@H]1C[C@H]2C(=O)NCC(=O)N2[C@H]1c1ccc(O)cc1,-0.0071,-0.283 (inactive),-0.642 (inactive),-0.13 (inactive),-0.108 (inactive),-0.54,-0.168,0.562,-0.0135,0.751
CC(C)C(O)C1C=CC2C(=O)N(c3ccccc3)C(=O)C2N1Nc1ccc(C#N)cc1 (stereo not given),0.612,0.388 (inactive),-0.783 (inactive),0.629 (inactive),0.813 (inactive),0.761,0.388,-0.0618,0.719,0.0011
C=CCC(OC(C)=O)[C@@H]1[C@@H](N(Cc2ccc(-c3ccccc3)cc2)C(=O)Cc2ccc(OC)cc2)c2cc(OCCCO)ccc2N1C(=O)c1ccc2ccccc2n1 (stereo not given in full),-0.167,-1.53 (inactive),0.321 (inactive),0.409 (inactive),0.677 (inactive),0.437,-0.0471,-0.0598,0.0615,-0.111
O=C1C[C@@](C(=O)NC2CC2)(c2ccc([N+](=O)[O-])cc2)[C@@H](c2ccc(CO)cc2)N1CC12CC3CC(CC(C3)C1)C2,0.382,-4.42 (inactive),-0.752 (inactive),-0.529 (inactive),-1.12 (inactive),0.465,-0.0736,0.477,-0.176,0.777
COC(=O)[C@@]1(Cc2ccccc2)N=C(c2ccc(OCCCO)cc2)O[C@H]1c1ccccc1N=[N+]=[N-],0.805,-4.03 (inactive),-0.0344 (inactive),2.95 (inactive),-1.52 (inactive),-1.09,0.25,3.85,3.84,2.07
COC(=O)[C@@]1(Cc2ccc(OC)cc2)[C@H]2c3cc(C(=O)N4CCCC4)n(Cc4ccccn4)c3C[C@H]2CN1C(=O)c1ccccc1,0.782,-1.47 (inactive),0.621 (inactive),0.201 (inactive),1.03 (inactive),0.523,1.1,-0.367,1.05,-0.622
CC(C)C(=C=CC[C@H](O)c1cccc(OCCO)c1)C[C@H](O)COCc1ccccc1,0.148,-0.33 (inactive),-0.457 (inactive),1.82 (inactive),0.526 (inactive),1.24,0.167,1.03,0.33,2.09
NCCCCCNC(=O)[C@H]1C[C@H]2C(=O)NCC(=O)N2[C@H]1c1cccc(OCCO)c1,0.584,0.241 (inactive),-0.147 (inactive),-1.08 (inactive),0.0161 (inactive),0.579,-0.144,0.483,0.727,2.01
CCOC(=O)C[C@H]1[C@H](OC(=O)c2ccc(C(=O)c3ccccc3)cc2)[C@@H](NC(=O)C2CCCCC2)c2cc(OCCCO)ccc2N1C(=O)c1ccccc1,0.177,-0.361 (inactive),0.441 (inactive),2.06 (inactive),-0.0298 (inactive),0.767,0.58,0.342,0.358,1.31
COCCOC(=O)N1C(=O)[C@@]2(c3cc(C#CCCO)ccc31)[C@H](c1ccccc1OCCO)N1[C@H](c3ccccc3)[C@H](c3ccccc3)OC(=O)[C@H]1[C@@H]2C(=O)N1CCN(c2ncccn2)CC1,0.544,-1.01 (inactive),0.566 (inactive),-0.329 (inactive),1.99 (inactive),1.41,0.262,0.0623,0.835,1.37
CCOC(=O)C1=CCC(C(C)(C)C)N(S(=O)(=O)c2ccc(C)cc2)C1 (stereo not given),0.858,-4.52 (inactive),1.19 (inactive),0.883 (inactive),0.639 (inactive),1.6,-0.0933,0.881,1.67,0.722
[N-]=[N+]=NCc1ccccc1C[C@]1(C(=O)NCC(O)CO)N=C(c2ccc(OCCCO)cc2)O[C@H]1c1ccccc1N=[N+]=[N-] (stereo not given in full),0.376,-2.54 (inactive),-0.000841 (inactive),0.241 (inactive),-1.78 (inactive),0.22,0.403,0.26,0.67,-1.48
Cc1ccc(S[C@]2(C(=O)NC3CC3)CC(=O)N(Cc3ccccc3)[C@@H]2c2ccc(CO)cc2)cc1,-0.144,0.103 (inactive),0.396 (inactive),-0.295 (inactive),0.473 (inactive),-0.807,-0.0762,-0.559,-0.906,-0.863
COc1cccc(C(=O)O[C@H]2CC[C@]3(C)C4=C(CCC3C2(C)C)[C@]2(C)CC[C@H]([C@H](C)CCCC(C)C)[C@@]2(C)CC4)c1 (stereo not given in full),0.0406,-1 (inactive),-1.11 (inactive),1.21 (inactive),-0.687 (inactive),0.184,-0.157,0.637,0.216,0.425
O=C1C=CC(=O)[C@@H]2CC(COc3ccccc3)=C3[C@@H](CCc4ccccc4)OB(O)C[C@@H]3[C@H]12,0.135,-2.77 (inactive),0.452 (inactive),4.76 (inactive),4.47 (inactive),-0.132,-0.231,-0.386,-0.0222,1.3
CC(=O)NCCCC[C@@H]1NC(=O)[C@@H]2C[C@H](C(=O)NCCCCN(C)C)[C@H](c3ccc(O)cc3)N2C1=O,-0.465,0.0068 (inactive),-1.02 (inactive),-0.809 (inactive),-0.174 (inactive),-0.506,-0.23,-0.893,-0.88,0.54
COC(=O)[C@@]1(Cc2ccc(OC)cc2)[C@H]2c3cc(C(=O)N(C)C)n(Cc4c(OC)[nH]cc(C)c4=O)c3C[C@H]2CN1C(=O)c1ccccc1,-0.0522,-0.857 (inactive),0.0281 (inactive),-0.185 (inactive),0.69 (inactive),-0.0748,0.0882,0.0857,1.16,-1.1
Cc1ccc(S[C@]2(C(=O)NCc3ccccc3)CC(=O)N(Cc3ccccc3Cl)[C@@H]2c2ccc(CO)cc2I)cc1,-0.657,-1.68 (inactive),-1.12 (inactive),-0.258 (inactive),1.72 (inactive),-0.15,-0.0963,-2.03,-1.65,0.262
C=CC[C@@]1(C(=O)NCC(O)CO)N=C(c2ccc(OCCCO)cc2)O[C@@H]1c1ccccc1N=[N+]=[N-] (stereo not given in full),0.147,-4.04 (inactive),-0.281 (inactive),0.573 (inactive),-0.815 (inactive),1.02,0.246,1.4,1.48,-0.0776
COC(=O)C1=CC(CCCO)=CC(C2CC2)N(Cc2sc3ccccc3c2Cl)C=C1C(=O)OC (stereo not given),0.351,-3.83 (inactive),0.989 (inactive),-0.464 (inactive),0.106 (inactive),2.17,0.19,0.688,0.806,-0.112
COCCOC(=O)N1C(=O)[C@@]2(c3cc(C#Cc4ccc(OC)cc4)ccc31)[C@H](C(=O)N1CCN(c3ncccn3)CC1)[C@H]1C(=O)O[C@H](c3ccccc3)[C@H](c3ccccc3)N1[C@@H]2c1ccc(O)cc1,-0.0081,-3.61 (inactive),-1.03 (inactive),-0.191 (inactive),0.0921 (inactive),-0.0988,-0.0762,0.561,-0.007,0.736
COc1ccc(C(=O)Nc2cccc(CN3C(=O)[C@@]4(O[C@@H](CCn5cc(CCO)nn5)[C@H]([Si](C)(C)c5ccc(OC)cc5)[C@H]4C)c4ccccc43)c2)cc1,0.504,-8.01 (active),-0.609 (inactive),8.36 (active),-1.29 (inactive),0.37,0.0184,0.503,0.347,1.72
CC(C)c1ccc(NN2C(C(O)c3c(F)cccc3Cl)C=CC3C(=O)N(c4ccccc4)C(=O)C32)cc1 (stereo not given),0.658,-0.78 (inactive),-0.53 (inactive),-0.519 (inactive),0.746 (inactive),1.47,0.765,0.213,-0.164,-0.182
COCC(=C=CC[C@H](O)c1ccc(OCCO)cc1)C[C@H](O)c1cc(Cl)cc(Cl)c1O,0.635,-7.94 (inactive),-0.984 (inactive),11.1 (active),0.96 (inactive),0.169,0.0849,1.06,0.3,2.26
COc1cc2c(cc1O)C(C)N(Cc1cccc(OC(F)(F)F)c1)CC2 (stereo not given),0.475,-0.842 (inactive),-0.334 (inactive),0.506 (inactive),1.66 (inactive),0.395,0.0528,1.7,1.91,0.204
COc1cc2c(cc1OC)CN(C(=O)[C@@H]1[C@H]3C(=O)O[C@H](c4ccccc4)[C@H](c4ccccc4)N3[C@H](c3ccccc3OCCO)[C@@]13C(=O)Nc1ccc(C#CCNC(N)=O)cc13)CC2,0.38,-2 (inactive),-0.105 (inactive),-0.168 (inactive),-0.0826 (inactive),0.684,0.32,0.593,0.812,1.38
C=CCC(OC(C)=O)[C@@H]1[C@@H](N(Cc2ccc(-c3cccc(C(F)(F)F)c3)o2)C(=O)c2ccc(C)cc2)c2cc(OCCCO)ccc2N1C(=O)c1ccc(-c2ccccc2)cc1 (stereo not given in full),0.0167,0.224 (inactive),-0.747 (inactive),-0.463 (inactive),-0.183 (inactive),0.535,0.0154,-0.245,-0.141,1.32
CCOC(=O)C1=CCC(c2ccc(C#N)cc2)N(S(=O)(=O)c2ccc(C)cc2)C1 (stereo not given),0.445,-4.77 (inactive),-0.0317 (inactive),0.22 (inactive),-0.986 (inactive),1.87,0.211,0.375,0.709,0.409
